Shown are actives, neighbours in structure and some others; about 11% of the full set was active somewhere.
ALDH1A1 block = blocks purified human ALDH1A1 activity; Potency, µM (series often up to 75.3 µM), actives largely listed as inhibitors; Purified ALDH1A1, NADH fluorescence, propionaldehyde substrate; P00352; actives 7.3% (n = 220,000); AID 1030
Target sequence (P00352 whole entry, looked up): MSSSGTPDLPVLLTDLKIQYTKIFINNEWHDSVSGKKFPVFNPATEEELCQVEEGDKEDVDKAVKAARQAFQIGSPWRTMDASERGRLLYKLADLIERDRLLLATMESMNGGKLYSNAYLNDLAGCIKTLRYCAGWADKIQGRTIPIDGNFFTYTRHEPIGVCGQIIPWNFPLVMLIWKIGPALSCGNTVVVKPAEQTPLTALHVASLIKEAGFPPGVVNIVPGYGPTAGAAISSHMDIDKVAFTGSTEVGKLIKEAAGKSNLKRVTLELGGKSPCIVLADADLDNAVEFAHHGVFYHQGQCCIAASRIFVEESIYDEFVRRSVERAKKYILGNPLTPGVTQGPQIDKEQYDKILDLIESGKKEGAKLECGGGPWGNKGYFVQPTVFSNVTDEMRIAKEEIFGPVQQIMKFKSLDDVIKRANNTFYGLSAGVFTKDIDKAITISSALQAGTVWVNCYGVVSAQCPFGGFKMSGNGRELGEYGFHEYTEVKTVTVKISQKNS
HPGD block = inhibitors of human 15-hydroxyprostaglandin dehydrogenase (HPGD). purified HPGD, NADH fluorescence kinetic, PGE2 substrate. Potency, µM, usual class: inhibitors. actives 4.3% (n = 150,000). AID 894
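NADH formation kinetics: reaction with 30 uM PGE2 and 1 mM NAD+ (final), 20 nM enzyme, Tris-HCl pH 8 with Tween 20, after 15 min compound preincubation at room temperature. Fluorescence change, last versus first of five reads.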
PNC inhibitor = blocks assembly of the perinucleolar compartment | activity change (PNC), negative = inhibition, % at 10 µM | actives 3.1% (n = 140,000) | PC3M PTB-GFP, PNC prevalence imaging, 16 h; hits give low values | AID 2417;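 active = readout at or below -70, meaning at least 70% loss of cells showing the perinucleolar compartment, a nuclear body marking cancer cells; inconclusive = readout between -30 and a set limit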
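Read-out is percentage of cells bearing a perinucleolar compartment, from automated 20x imaging of fixed, Hoechst-stained PC3M PTB-GFP cells. Cells were seeded 4 h, then exposed 16 h to compound (23 nl of library stock) in duplicate plates.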
Large screens that a line does not name were inactive. Unless noted, calls come from the whole dose curve; as a rule, active = well fitted inhibition curve with a large enough effect (not every such curve was filed as active); inconclusive = small, poorly fitted or top-dose-only effect, or another doubt; inactive = no such curve, though single readings can be large or run the other way.

CC(C)C(NC(=O)Cc1ccccc1[N+](=O)[O-])C(C)C	none (no result: HPGD block)
O=C(Nc1ccc(Nc2ccc3c(c2)C(=O)c2ccccc2C3=O)c2c1C(=O)c1ccccc1C2=O)c1ccccc1	none (no result: PNC inhibitor)
S=C(NCc1cccnc1)Nc1ccc(Oc2ccc(Cl)cc2)cc1	none (no result: HPGD block, PNC inhibitor)
CCC(=O)N1CCc2cc(S(=O)(=O)NCCCN3CCN(Cc4ccccc4)CC3)ccc21	ALDH1A1 block 18µM
Cc1cccc(Nc2nnc(SCC(=O)Nc3ccccc3[N+](=O)[O-])s2)c1C	ALDH1A1 block 1.3µM, HPGD block inconclusive
COc1ccc2cc(CN(CCCN3CCOCC3)Cc3nnnn3C3CCCCC3)c(=O)[nH]c2c1	ALDH1A1 block 13µM
O=c1[nH]ncc2ccccc12	ALDH1A1 block inconclusive (no result: PNC inhibitor)
CCOC(=O)CSc1nnc(CNc2cccc(Cl)c2)n1-c1ccccc1	ALDH1A1 block inconclusive
CCOC(=O)C1=C(C)N=C2SC(C(=O)OC)=CC(=O)N2C1c1ccc(OC)cc1 (configuration not stated)	none (no result: HPGD block, PNC inhibitor)
CCOC(=O)C1CCN(C(=O)CSc2ccc(Br)cc2)CC1	ALDH1A1 block 32µM (no result: HPGD block, PNC inhibitor)
Cn1c(SCc2ccccc2)nnc1-c1ccc2c(c1)OCO2	none
O=c1[nH]c(SCc2cccc(Cl)c2)nc2[nH]ncc12	none (no result: HPGD block, PNC inhibitor)
CCOC(=O)c1c(C)c(C(=O)Nc2ccccc2)c(C)n1CC	PNC inhibitor inconclusive
C/C(CCC(C)C)=N\NC(=S)NCc1ccccc1	none (no result: HPGD block, PNC inhibitor)
CC(C)[C@]1(Cl)CC[C@@H]2[C@]3(C)CCC[C@@](C)(C(=O)O)[C@H]3C[C@H](Cl)[C@@]2(Cl)[C@H]1Cl	none (no result: PNC inhibitor)
CCOc1ccccc1C(=O)NC1CC2CCCC(C1)N2Cc1nnnn1Cc1ccco1 (configuration not stated)	ALDH1A1 block 1µM
CC(C)C(=O)Nc1cccc(-c2cnc3ccccc3n2)c1	PNC inhibitor -96
CCOC(=O)c1ccccc1NC(=O)CN(c1ccccc1)S(=O)(=O)N(C)C	ALDH1A1 block 28µM
O=C(c1ccc(Cl)cc1)[C@@H]1[C@@H]2C(=O)N(c3ccccc3)C(=O)[C@@H]2C2c3ccccc3C=NN21 (some centres not stated)	ALDH1A1 block inconclusive
O=[N+]([O-])c1ccc(NN=C2c3ccccc3Cc3ccccc32)c([N+](=O)[O-])c1	none (no result: PNC inhibitor)
COc1ccc(-n2nnnc2SCC(=O)N2CCOCC2)cc1	none
COc1ccc(-n2c(SCC(=O)N3CCc4ccccc43)nnc2-c2c[nH]c3ccccc23)cc1	ALDH1A1 block inconclusive
CN1CCN(/N=C/c2ccc(-c3ccccc3)cc2)CC1	none (no result: HPGD block, PNC inhibitor)
O=C1C=C(NCCc2cc(Br)c(O)c(Br)c2)C(=O)c2ncccc21	ALDH1A1 block 1.6µM (no result: PNC inhibitor)
Cc1ccc(C(=O)NNS(=O)(=O)c2ccccc2[N+](=O)[O-])cc1	none
COC(=O)c1sc(NC(=O)c2cc3c(s2)CCCC3)nc1C	none
COC(=O)C1CC(O)CN1C(=O)Nc1ccccc1 (configuration not stated)	none (no result: HPGD block, PNC inhibitor)
CC(C)N(C(=O)CSc1nn2c(=O)c(C(C)(C)C)nnc2s1)c1ccccc1	ALDH1A1 block 22µM
Cc1cc(Oc2ccc(=O)[nH]n2)nc(Cl)n1	none (no result: HPGD block, PNC inhibitor)
CNc1ccnc(-c2ccccc2C(F)(F)F)n1	none (no result: PNC inhibitor)
O=C(Cn1ncc2c(=O)oc3ccccc3c21)NCC1CCCO1 (configuration not stated)	PNC inhibitor -119
O=C(NCCc1c[nH]c2ccccc12)/C(=C\c1cccnc1)NC(=O)c1ccccc1F	none (no result: HPGD block, PNC inhibitor)
O=C1C(Cl)=C(N2CCOCC2)C(=O)N1c1ccccc1Cl	ALDH1A1 block inconclusive
O=C(NCC1CCCO1)C1CCC(=O)N1CCc1ccccc1 (configuration not stated)	PNC inhibitor -102.1
O=C(CCc1ccc(O)cc1)c1c(O)cc(O)cc1O	HPGD block 35µM (no result: PNC inhibitor)
O=C(N/N=C/c1ccc(N2CCCCC2)o1)c1ccccc1	ALDH1A1 block 25µM, HPGD block 16µM
O=C(NC(=S)Nc1ccccc1N1CCOCC1)c1ccc([N+](=O)[O-])cc1	ALDH1A1 block inconclusive
CC1Cc2ccccc2N1S(=O)(=O)c1cnc[nH]1 (configuration not stated)	none
COc1cccc(N2C(=O)CC(N3CCC(c4nc5ccccc5[nH]4)CC3)C2=O)c1 (configuration not stated)	ALDH1A1 block 32µM
O=C(NCc1cccc(Cl)c1)c1ccc2c(c1)SC1=NS(=O)(=O)CCN12	none (no result: HPGD block, PNC inhibitor)
Cc1cc(C)cc(-n2c(C)cc(/C=N/NC(=O)CN(c3c(C)cccc3C)S(C)(=O)=O)c2C)c1	ALDH1A1 block inconclusive
CCC(=O)c1c(NC(C)C)cc(C)oc1=O	none (no result: HPGD block, PNC inhibitor)
COc1ccc2c(c1)O[C@@H](c1cccc(C(F)(F)F)c1)[C@H](OC(=O)NCCOc1ccccc1)C2=O	none (no result: PNC inhibitor)
COCCNC(=S)N/N=C/c1ccc(OCc2ccc(C(=O)OC)cc2)c(OC)c1	PNC inhibitor inconclusive
COc1ccc(Cl)cc1NC(=O)CN(C)CC(=O)Nc1ccccc1N1CCOCC1	none (no result: HPGD block, PNC inhibitor)
O=C(CCS(=O)(=O)Cc1ccccc1F)N1CCc2ccccc2C1	ALDH1A1 block 3.55µM
NCCCNc1ccc([N+](=O)[O-])cc1C(F)(F)F	none (no result: HPGD block, PNC inhibitor)
COc1cc(/C=N/NC(=O)COc2ccc(Cl)cc2)ccc1OS(=O)(=O)c1ccc(C)cc1	ALDH1A1 block inconclusive
O=S(=O)(c1cccc(-c2nnco2)c1)N1CCCC1	PNC inhibitor -107
O=C(CSc1nnc(-c2ccncc2)n1-c1ccc(F)cc1)NNC(=O)c1cccc(O)c1	none
C[C@H](OP(=O)(O)O)[C@H](N)C(=O)O	none (no result: PNC inhibitor)
NC(N)=N[C@H](CC(=O)O)c1ccccc1	none (no result: PNC inhibitor)
CCOC(=O)C1=NOC(C(=O)NN(C)c2ncc(C(F)(F)F)cc2Cl)C1 (configuration not stated)	none (no result: HPGD block, PNC inhibitor)
Cc1cc(C)nc(/N=C(\N)C2=C(O)CC(C)(C)CC2=O)n1	ALDH1A1 block 3.2µM
Cc1nc2ccccc2n1C(=O)c1ccccc1[N+](=O)[O-]	none
Cn1cc(C(=O)NCc2cccnc2)c(=O)c2cc(S(=O)(=O)N3CCCCCC3)ccc21	none (no result: HPGD block, PNC inhibitor)
CN(C(=O)CCl)C1CCCc2ccccc21 (configuration not stated)	ALDH1A1 block 0.4µM (no result: HPGD block, PNC inhibitor)
Cc1ccc(S(=O)(=O)NCCCNC(=O)c2ccccc2)cc1	ALDH1A1 block 13µM
Fc1cccc(NC(=S)NCCN2CCOCC2)c1	none
COc1ccc(CC2(C)OC(c3ccc([N+](=O)[O-])cc3)=NN2C(C)=O)cc1 (configuration not stated)	none (no result: HPGD block, PNC inhibitor)
CC1CCCN(C(=O)C2CCN(CC(C)c3ccccc3)CC2)C1 (configuration not stated)	ALDH1A1 block inconclusive, HPGD block 22µM
NC(=O)c1ccsc1NC(=O)CSc1nnc(Nc2ccccc2)s1	none (no result: HPGD block, PNC inhibitor)
O=C(CCSCc1ccccc1Cl)N1CCN(c2cccc(Cl)c2)CC1	none
